In PubChem BioAssay:
“And” between values parts separate entries of the source, which are not always exact repeats. Equal values may be shown once. The source made the active and inactive calls.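 How the source made its calls, unless noted: active means compounds whose cell count with miR-34 switched on is under 0.7 times the count with it off; inactive means the rest.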

Legend:
[1] = test system: Aerobactin synthetase IucA (Klebsiella pneumoniae); assay: inhibition of K. pneumoniae IucA enzyme – biochemical, Tocris library, absorbance (AID 1345561; call rule not given here;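 further: 100% = enzyme without compound and 0% = no enzyme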); details: purified IucA enzyme assay, absorbance (OD) read-out; stronger effect = lower value;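 tested at 8 µM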
[2] = viability loss with induced miR-34 in A549 – imaging, A549 dox-inducible miR-34, nuclei and caspase counts, primary screen (AID 1347080); details: A549 miR-34 inducible, Hoechst nuclei count, 48 h
[3] = galactose survival enhancers in mitochondrial complex I cybrids – cell-based, galactose medium, ATP luminescence, primary screen (AID 1645843;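 active means z-score of at least 1.8 in each of two replicates, scored against plate mean and spread of sample wells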;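 further: positive z means more ATP and so rescue of galactose-driven cybrid death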); details: complex I mutant cybrid cells, 72 h, stronger effect = higher value
[4] = stronger effect = lower value, cell number ratio, induced over uninduced
[5] = measured here: relative caspase fold change +Dox/-Dox
[6] = measured here: total cells with miR-34 induction, stronger effect = lower value
[7] = measured here: total cells without miR-34 induction

Compound | remaining activity [1] | fold change [2, 4] | fold change [2, 5] | cell count [2, 6] | cell count [2, 7] | z-score [3]
CCCCCCCC/C=C\CCCCCCCC(=O)N[C@@H](CO)Cc1ccc(O)cc1 | 129% (inactive) | 0.903 (inactive) and 0.933 (inactive) | 1.11 and 0.626 | 5590 and 5540 | 6200 and 5940 | -0.83 (inactive)
CC(C)c1ccc(C(=O)c2cccs2)c(SCCCCCCCCN(C)C)n1 | 107% (inactive) | 1.16 (inactive) | 1.04 | 3590 | 3100 | -1.04 (inactive)
C/C=C1/C(=O)C[C@H]2[C@@H]3CCC4=CC(=O)CC[C@]4(C)[C@H]3CC[C@]12C | 104% (inactive) | 0.844 (inactive) | 3.69 | 6570 | 7790 | -0.33 (inactive)
C[C@]12CC[C@@H]3c4ccc(O)cc4C[C@@H](CCCCCCCCCS(=O)CCCC(F)(F)C(F)(F)F)C3[C@@H]1CC[C@@H]2O (stereo not given in full) | 117% (inactive) | 0.929 (inactive) | 0.852 | 6320 | 6800 | 0.9 (inactive)
CC(=O)NCCc1c(Cc2ccccc2)[nH]c2ccccc12 | 105% (inactive) | 1.03 (inactive) | 0.867 | 7430 | 7230 | 0.025 (inactive)
CC(=O)c1ccc2c(c1)[C@@H]1C=CC[C@@H]1[C@H](c1cc3c(cc1Br)OCO3)N2 | 128% (inactive) | 1.21 (inactive) and 1.03 (inactive) | 0.332 and 1.3 | 2540 and 1820 | 2100 and 1760 | -0.965 (inactive)
C1CCC2(CC1)CCNCC2 | 105% (inactive) | 0.955 (inactive) | 1.56 | 9280 | 9730 | 0.34 (inactive)
Cc1ccccc1N=C(N)Nc1ccccc1C | 93.4% (inactive) | 0.944 (inactive) | 0.72 | 8710 | 9220 | -0.035 (inactive)
CCc1cc(C(C)=O)c(O)cc1OCCCCCC(C)(C)c1nn[nH]n1 | 116% (inactive) | 0.891 (inactive) | 1.51 | 7060 | 7920 | -0.21 (inactive)
N#CC(Cc1ccc(O)cc1)c1ccc(O)cc1 (stereo not given) | 90.6% (inactive) | 0.917 (inactive) and 0.865 (inactive) | 0.401 and 1.73 | 5410 and 8710 | 5900 and 10100 | 2.66 (active)
CC(C)NCC(O)COc1ccccc1-n1cccc1 (stereo not given) | 99.6% (inactive) | 0.968 (inactive) | 0.992 | 8690 | 8980 | -0.43 (inactive)
Clc1cccc(C=NC=Nc2cccc(Cl)c2)c1 | 117% (inactive) | 0.902 (inactive) | 0.788 | 8200 | 9090 | 0.99 (inactive)
COc1ccc2cccc(N3CCN(CCNC(=O)c4ccc(F)cc4)CC3)c2c1 | 104% (inactive) | 0.924 (inactive) | 0.854 | 7720 | 8360 | -0.77 (inactive)
COc1ccc(CN2C(=O)C(=O)c3cc(OC(F)(F)F)ccc32)cc1 | 114% (inactive) | 0.793 (inactive) | 1.39 | 1960 | 2480 | -1.04 (inactive)
CC(C)N1CCN(c2ccc(C(=O)c3c(-c4ccc(O)cc4)sc4cc(O)ccc34)cc2)CC1 | 105% (inactive) | 0.989 (inactive) | 1.64 | 6900 | 6980 | -0.43 (inactive)
CCCn1c(=O)[nH]c2nc(-c3ccc(S(=O)(=O)O)cc3)[nH]c2c1=O | 93.6% (inactive) | 0.829 (inactive) | 2.26 | 7230 | 8720 | 1.45 (inactive)
N[C@@H](C(=O)O)c1ccc(C(=O)O)c(C(=O)O)c1 | 95.5% (inactive) | 0.914 (inactive) | 0.832 | 8600 | 9410 | 0.05 (inactive)
CCCc1c(OCC(O)COc2ccc3c(=O)cc(C(=O)O)oc3c2CCC)ccc(C(C)=O)c1O (stereo not given) | 110% (inactive) | 0.998 (inactive) | 0.8 | 8250 | 8260 | 3.91 (active)
NCCCCCc1cnc[nH]1 | 118% (inactive) | 0.92 (inactive) | 0.639 | 9140 | 9930 | -0.155 (inactive)
O=C(c1ccc2c(c1)OCO2)N1CCCCC1 | 118% (inactive) | 0.987 (inactive) | 0.905 | 9020 | 9140 | -0.205 (inactive)
NC(C(=O)O)c1nn[nH]n1 (stereo not given) | 102% (inactive) | 1.01 (inactive) | 0.805 | 9500 | 9360 | -0.46 (inactive)
Cc1ccccc1N1CCN(S(=O)(=O)CC23CCC(C[C@@H]2NC(=O)[C@@H](N)CCS(C)(=O)=O)C3(C)C)CC1 (stereo not given in full) | 82.6% (inactive) | 0.868 (inactive) | 1.54 | 7420 | 8540 | -0.14 (inactive)
CC1(C)CCC(C)(C)c2cc(C3(c4ccc(C(=O)O)cc4)OCCO3)ccc21 | 106% (inactive) | 0.895 (inactive) | 2.19 | 8580 | 9580 | 0.95 (inactive)
Clc1ccccc1CNCC1CCC(CNCc2ccccc2Cl)CC1 (stereo not given) | 103% (inactive) | 0.98 (inactive) | 0.883 | 7550 | 7700 | -0.795 (inactive)
N=C(CC(O)COc1ccccc1-c1ccccc1)N1CCCCC1 (stereo not given) | 113% (inactive) | 0.933 (inactive) | 0.891 | 6170 | 6610 | -0.28 (inactive)
